# Measured values taken from PMC4336329 (PLoS ONE, 2015).
# In all, about 310,000 compounds went through this assay and about 14,000 (4.5%) showed an effect of 50% or more. The effect is printed as a negative number. What follows is part of a selection rich in strong results, with near analogues and random picks from the rest.
# Target: human ether-à-go-go-related gene (hERG) potassium channel (human, UniProt Q12809)
# Assay: primary screen, population patch clamp on CHO cells stably expressing hERG; higher = less effect of the substance
# 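Further: peak tail current of the secondary pulse compared with the same well before compound.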
# human ether-à-go-go-related gene (hERG) potassium channel, sequence (Q12809 whole entry, looked up): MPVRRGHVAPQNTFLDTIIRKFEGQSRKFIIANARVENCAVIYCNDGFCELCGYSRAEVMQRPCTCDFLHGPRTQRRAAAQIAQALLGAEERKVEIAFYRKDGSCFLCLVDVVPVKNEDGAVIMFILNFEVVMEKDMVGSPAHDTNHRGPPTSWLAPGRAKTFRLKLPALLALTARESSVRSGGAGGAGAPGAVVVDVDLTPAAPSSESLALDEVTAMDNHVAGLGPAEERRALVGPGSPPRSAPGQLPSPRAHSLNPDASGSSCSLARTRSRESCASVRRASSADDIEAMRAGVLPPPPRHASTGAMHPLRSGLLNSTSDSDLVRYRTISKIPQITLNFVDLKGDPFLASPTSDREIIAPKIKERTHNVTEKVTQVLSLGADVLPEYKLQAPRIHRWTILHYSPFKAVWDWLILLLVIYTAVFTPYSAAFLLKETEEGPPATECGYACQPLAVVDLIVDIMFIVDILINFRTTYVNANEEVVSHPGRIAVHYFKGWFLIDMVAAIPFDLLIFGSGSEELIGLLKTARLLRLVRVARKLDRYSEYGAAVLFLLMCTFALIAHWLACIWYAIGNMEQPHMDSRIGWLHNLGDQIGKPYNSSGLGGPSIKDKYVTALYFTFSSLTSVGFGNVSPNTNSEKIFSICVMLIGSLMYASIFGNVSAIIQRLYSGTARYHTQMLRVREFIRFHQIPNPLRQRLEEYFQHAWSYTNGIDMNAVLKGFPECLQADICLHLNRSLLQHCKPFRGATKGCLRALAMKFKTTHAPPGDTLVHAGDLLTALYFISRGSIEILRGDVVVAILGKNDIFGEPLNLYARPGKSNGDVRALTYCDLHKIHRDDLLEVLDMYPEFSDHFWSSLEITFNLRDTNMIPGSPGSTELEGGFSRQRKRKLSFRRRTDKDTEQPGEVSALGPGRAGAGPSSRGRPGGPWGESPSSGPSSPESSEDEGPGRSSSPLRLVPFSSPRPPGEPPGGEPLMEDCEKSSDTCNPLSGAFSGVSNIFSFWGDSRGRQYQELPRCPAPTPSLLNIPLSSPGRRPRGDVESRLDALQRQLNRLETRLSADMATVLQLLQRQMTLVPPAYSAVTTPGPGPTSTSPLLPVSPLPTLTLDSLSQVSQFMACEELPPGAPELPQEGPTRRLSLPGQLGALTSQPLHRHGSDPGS
row,SMILES,"hERG current change (%, negative = inhibition) at 10uM [%]"
1,CCC(CC)CN1C(N(C)C)=NC[C@@H]1CC(C)C,-4.65
2,CCOC(=O)N1CCN(C(=O)c2cc3cc(Br)ccc3oc2=O)CC1,-17.7
3,Cc1cc(C)cc(NC(=O)Cn2nnc(C(=O)NCc3ccco3)c2N)c1,6.01
4,CCCCCC(=O)Nc1c2c(nc3ccccc13)CCC2,-45.7
5,CCNC(=S)N1CCCC(c2nc3ccc(C)cc3[nH]2)C1 (stereo not shown),-2.45
6,CCNC(=O)C(=O)N/N=C/c1cc([N+](=O)[O-])ccc1O,4.32
7,Cc1ccc(NC(=O)c2ccccc2NS(=O)(=O)c2ccc(Cl)s2)cc1S(=O)(=O)N1CCOCC1,0.321
8,CCN1C(=O)C(CC(=O)Nc2ccc(F)cc2)N(CCc2ccc(OC)cc2)C1=S (stereo not shown),-0.637
9,O=C1CCCN1c1cc(Cl)ccc1Cl,2.17
10,CC(=O)Nc1ccc(S(=O)(=O)N2CCC3(CC2)CC(=O)c2ccccc2O3)cc1,-36.6
11,CCOC(=O)c1sc(=S)n(-c2ccc(OC)cc2)c1C,-51.1
12,Clc1ccc(Cl)c(OCCN2CCCC2)c1,-38.8
13,O=C(COc1ccccc1)Nc1nc(-c2cccs2)cs1,5.72
14,Cc1nc(N2CCN(C(=O)c3ccc(Cl)cc3)CC2)c(C#N)c2c1COC(C)(C)C2,-60.8
15,COc1ccccc1CN1CC(C(=O)NCc2ccc(C)c(F)c2)CCC1=O (stereo not shown),0.721
16,CN(Cc1cccc(F)c1)C(=O)c1cc(S(=O)(=O)N2CCOCC2)ccc1N1CCCC1,-24.5
17,O=C(NCCCN1CCOCC1)c1csc2c1CCCC2,-7.57
18,CCOc1cc(S(=O)(=O)n2cnc(C)c2)ccc1Cl,-8.24
19,COc1cccc(C2C3=C(Nc4[nH]n(-c5ccccc5)c(=O)c42)c2ccccc2C3=O)c1 (stereo not shown),9.64
20,COc1ccc(CCC(=O)N2CCCC(Nc3ccc(OC)cc3)C2)cc1 (stereo not shown),-6.96
21,COc1cc2[nH]c(=O)n(CCCC(=O)N3CC=C(c4ccccc4)CC3)c(=O)c2cc1OC,-12.9
22,Cc1ccc(-c2nc3c(c(SCC(=O)N4CCOCC4)n2)COC(C)(C)C3)cc1,3.09

row,SMILES,"hERG current change (%, negative = inhibition) at 10uM [%]"
1,Cc1cccn2c(=O)c3cc(S(=O)(=O)c4ccccc4)c(=N)n(CC4CCCO4)c3nc12 (stereo not shown),-15.3
2,O=C(N/N=C/c1ccc([N+](=O)[O-])o1)c1cc(-c2ccncc2)nc2ccccc12,-62.9
3,CCc1nn(CC(=O)NCCCN(CC)CC)c(=O)c2cc3sc(C)cc3n12,7.73
4,CC(=O)c1cccc(CN2CCN(CCc3ccccc3)C(CCO)C2)c1 (stereo not shown),-53.3
5,COC(=O)c1cc(S(=O)(=O)N2CCC(C)CC2)ccc1F,-18
6,Cc1ccccc1NC(=O)Cc1nc(-c2c[nH]c(C(=O)N3CCCC3)c2)cs1,4.63
7,O=c1[nH]nc(N/N=C/c2ccc(Cl)cc2Cl)c(=O)[nH]1,-1.17
8,CC(=NCCCn1ccnc1)c1c(-c2ccccc2)[nH]n(-c2nc3ccccc3s2)c1=O,-70.8
9,O=C(CSc1nc2ccccc2n1CC(=O)N1CCCC1)Nc1ccc2c(c1)OCO2,-37.7
10,Cc1cc2c(=O)n(Cc3ccco3)c(SCC(=O)c3ccc(Cl)s3)nc2s1,-18.6
11,Cc1[nH]nc2c1C(c1cccs1)C(C#N)=C(N)O2 (stereo not shown),5.07
12,Cc1cc(C(=O)O)c(S(C)(=O)=O)s1,-1.18
13,Cc1cccn2c(=O)nc(SCC(=O)N3CCOCC3)nc12,9.72
14,C=CCNC(=O)C1CCN(S(=O)(=O)c2ccc(Br)cc2)CC1,-58.7
15,COc1ccc(C(CNC(=O)C(CCSC)NC(=O)c2ccccc2Cl)N2CCOCC2)cc1 (stereo not shown),-8.2
16,Oc1ccccc1-[n+]1c(-c2ccccc2)cc(-c2ccccc2)cc1-c1ccccc1.[O-][Cl+3]([O-])([O-])[O-],-71.2
17,O=C(O)CN1CCN(CC(=O)O)CCN(CC(=O)O)CCN(CC(=O)O)CC1,7.18
18,COc1ccc(C2(C)NC(=O)N(CC(=O)Nc3ccc(S(=O)(=O)N4CCCC4)cc3)C2=O)cc1 (stereo not shown),-2.91
19,Cc1ccc(S(=O)(=O)N(C)c2ccc(C(=O)NCC3(N(C)C)CCCCC3)cc2)cc1,-65.4
20,CCOC(=O)N1CCC(NC(=O)CCc2nc(C3=CCN(C)CC3)no2)CC1,-3.37
21,Cc1cccc(C)c1NC(=O)C1c2cccc[n+]2CC(=O)N1Cc1cccs1.[I-] (stereo not shown),4.89
22,CCC(=O)Nc1ccc2c(c1)nc(CCN1CCCCC1)n2C,7.26

row,SMILES,"hERG current change (%, negative = inhibition) at 10uM [%]"
1,Cc1nn(C(C)C)c(C)c1CN1CCCC(C(=O)c2cccc(OC(C)C)c2)C1 (stereo not shown),-39.6
2,CC(C)N1C(=O)N(c2cccc(Cl)c2)C(C)(O)CC1(C)C (stereo not shown),17.5
3,c1ccc(CCn2nnnc2C(c2cccnc2)N2CCN(c3nc4ccccc4s3)CC2)cc1 (stereo not shown),-58.7
4,CCCCCCc1nnc(N)s1,-0.995
5,O=S(=O)(c1ccc(F)cc1)N1CCN(CC(O)COCc2cccs2)CC1 (stereo not shown),-18.5
6,Cc1ccccc1CN1C(=O)c2ccccc2Sc2ccc(C(=O)NCCCN3CCOCC3)cc21,-62.9
7,Cc1ccc(-n2c(C)nnc2SCC(=O)N2CCOCC2)cc1,21.9
8,CC(=O)c1ccc(S(=O)(=O)N2CCN(C(=O)CSc3ccc(F)cc3)CC2)cc1,11.7
9,COc1cc(OC)c(NC(=O)CCc2nc(-c3ccc(C)cc3)no2)cc1Cl,6.21
10,COc1ccc(-n2cc(CN(C)C(C)c3ccncn3)c(-c3cccc(F)c3)n2)cc1 (stereo not shown),-39.9
11,Cc1ccc(N2C(=O)CS(=O)(=O)CC2=O)cc1,22.9
12,NC(=O)CC1C(=O)N(c2ccc(Cl)cc2)C(=S)N1NC(=O)c1cccc(F)c1 (stereo not shown),15.3
13,CCC(C)n1c(SCC(=O)Nc2ccccc2C(F)(F)F)nc2ccsc2c1=O (stereo not shown),-14
14,CC1(C)NC(=O)N(CC(O)CN(c2ccccc2)S(=O)(=O)c2ccc([N+](=O)[O-])cc2)C1=O (stereo not shown),-13.7
15,CC1CN(CCCCSc2ccccc2)CC(C)O1.Cl (stereo not shown),-8.71
16,CCOc1cccc2sc(N(CCN(CC)CC)C(=O)c3cccc([N+](=O)[O-])c3)nc12.Cl,-75
17,CCCn1c(CN(C)Cc2ccccc2)nc2c1c(=O)n(C)c(=O)n2C,-23.4
18,O=C(O)C(F)(F)F.c1cn2c(NC3CCCCC3)c(-c3ccc(SC4CCCCC4)cc3)nc2cn1,9.49
19,Cc1cc(Cl)ccc1OCC(=O)NNC(=O)C1CSC2(C)CCC(=O)N12 (stereo not shown),-18.5
20,CN(CC1CCCN(CCc2ccc(F)cc2)C1)C(=O)CCC(F)(F)F (stereo not shown),-63
21,Cc1nn(CC(=O)NCCCN2CCC(Cc3ccccc3)CC2)c(=O)c2cc(-c3ccccc3)nn12,-77
22,CCCCN(C)CCC(=O)Nc1ccc2c(c1)CCC2.Cl,-7.46

row,SMILES,"hERG current change (%, negative = inhibition) at 10uM [%]"
1,OC(CN1CCc2ccccc2C1)c1ccccc1 (stereo not shown),-9.09
2,Cc1ccc(OP(=O)(NC(C)c2ccccc2)Oc2ccc(C)cc2)cc1 (stereo not shown),17.6
3,C=CCNc1nc(C2(C)CC3(CC(C)OC3=O)C(=O)O2)cs1 (stereo not shown),-4.86
4,COc1ccc(CC(=O)NCCS(=O)(=O)N2CCN(c3ccccc3)CC2)cc1,12.7
5,CC(Nc1nc(-c2cccc(Br)c2)cs1)c1nc2cc(Cl)c(N3CCCCC3)cc2n1CCOCCO (stereo not shown),-19.1
6,COc1ccccc1Oc1ccccc1C(=O)O,0.941
7,Cl.OC(CN1CCCCCC1)CN(c1ccccc1)c1ccccc1 (stereo not shown),-71.8
8,CCCC(=O)Nc1nnc(Cc2ccccc2)s1,-0.72
9,CCc1cccc(NC(=O)c2cnn(-c3ccccc3)c2C)c1,-56
10,CCN(CCCNC(=O)C1CCN(S(=O)(=O)c2cccc3nonc23)CC1)Cc1ccccc1,-57.2
11,O=C(NCCS(=O)(=O)N1CCN(c2ccccc2)CC1)c1ccco1,-14.5
12,Cc1ccccc1NC(=O)c1cccc(S(=O)(=O)N2CCOCC2)c1,31.9
13,Cc1ccc(C)c(CN2CCC(CNC(=O)Nc3ccc(F)c(Cl)c3)CC2)c1,-65
14,CCOC(=O)N1CCN(C(=O)c2cc(-c3ccncc3)nc3ccccc23)CC1,-48.4
15,Cc1nc2c(-c3ccccc3)c(C)nn2c(C)c1CCC(=O)NC(C)CCc1ccco1 (stereo not shown),-66.6
16,O=C(COC(=O)c1ccccc1C(=O)N1CCN(c2ccccc2)CC1)Nc1ccccc1,-25.8
17,Cc1cc(=O)[nH]c(SCC(=O)Nc2ccc3c(c2)CCC3)c1C#N,-6.4
18,CC(C)=CCN1CCN(Cc2ccc3nsnc3c2)CC1CCO (stereo not shown),-19.4
19,Cc1ccccc1-n1ncc2c1CC(C)(C)CC2NC(=O)C1=CC(=O)CC(C)(C)O1 (stereo not shown),-4.61
